# Data published in the supplement of paper PMC10849652.
# Of roughly 7,900 targets only a part is listed; those with a hit were picked by preference. About 0.6% of all pairs of compound and target were hits. A number with no mark means an inactive call.
# Compound: O=C1NC(=O)C(c2cnc3ccccn23)=C1c1cn2c3c(cc(F)cc13)CN(C(=O)N1CCCCC1)CC2
# Experiment: log2 fold change, soluble protein after heating vs DMSO (PISA); higher = thermal stabilisation; K562 cells, 10 uM, 30 min; active = over 0.2 and 3.5 SD of the protein, either way, in both replicates (recomputed)
# Outline: (§1)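 K562 cells at 2×10^6 cells/mL were treated for 30 min with 10 μM compound, and aliquots were heated for 3 min over 48°C-58°C before pooling. Extraction used PBS with 0.5% NP-40 at 4°C, and soluble protein was the supernatant after 21,000xg for 90 min, measured by TMTpro 16plex LC-MS/MS with channel sums equalised. Thermal stability values, relative to control samples and from duplicates, are log2 fold changes.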
# UniProt Q00536, sequence (Q00536 whole entry, looked up): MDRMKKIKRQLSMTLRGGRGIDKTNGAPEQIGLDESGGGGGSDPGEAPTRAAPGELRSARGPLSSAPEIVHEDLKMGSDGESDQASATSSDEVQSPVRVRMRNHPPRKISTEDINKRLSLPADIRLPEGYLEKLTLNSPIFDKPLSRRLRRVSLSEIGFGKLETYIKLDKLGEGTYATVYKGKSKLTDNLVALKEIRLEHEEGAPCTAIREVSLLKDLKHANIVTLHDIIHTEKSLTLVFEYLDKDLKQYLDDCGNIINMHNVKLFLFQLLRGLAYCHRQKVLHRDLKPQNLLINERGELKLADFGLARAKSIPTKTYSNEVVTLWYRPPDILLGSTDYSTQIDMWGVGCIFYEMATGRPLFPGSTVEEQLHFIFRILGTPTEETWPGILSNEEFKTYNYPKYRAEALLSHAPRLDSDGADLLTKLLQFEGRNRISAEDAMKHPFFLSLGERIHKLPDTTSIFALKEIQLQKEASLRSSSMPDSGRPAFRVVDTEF
# UniProt O76031, sequence (O76031 whole entry, looked up): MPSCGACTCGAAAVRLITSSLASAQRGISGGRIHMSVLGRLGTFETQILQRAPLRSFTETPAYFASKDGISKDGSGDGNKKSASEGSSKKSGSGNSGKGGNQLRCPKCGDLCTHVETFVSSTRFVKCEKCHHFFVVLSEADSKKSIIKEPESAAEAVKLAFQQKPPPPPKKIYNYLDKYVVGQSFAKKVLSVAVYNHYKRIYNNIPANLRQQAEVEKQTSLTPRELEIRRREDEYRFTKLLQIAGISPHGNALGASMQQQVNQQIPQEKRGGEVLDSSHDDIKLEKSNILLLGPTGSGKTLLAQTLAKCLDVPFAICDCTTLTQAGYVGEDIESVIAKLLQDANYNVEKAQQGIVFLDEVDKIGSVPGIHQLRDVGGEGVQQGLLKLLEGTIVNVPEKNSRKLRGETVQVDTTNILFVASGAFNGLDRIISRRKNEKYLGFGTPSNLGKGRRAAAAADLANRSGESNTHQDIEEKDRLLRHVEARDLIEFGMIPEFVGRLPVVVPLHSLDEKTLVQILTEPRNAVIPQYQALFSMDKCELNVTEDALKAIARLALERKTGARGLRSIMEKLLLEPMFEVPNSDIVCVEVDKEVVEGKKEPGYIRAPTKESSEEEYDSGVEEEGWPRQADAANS
# UniProt P35790, sequence (P35790 whole entry, looked up): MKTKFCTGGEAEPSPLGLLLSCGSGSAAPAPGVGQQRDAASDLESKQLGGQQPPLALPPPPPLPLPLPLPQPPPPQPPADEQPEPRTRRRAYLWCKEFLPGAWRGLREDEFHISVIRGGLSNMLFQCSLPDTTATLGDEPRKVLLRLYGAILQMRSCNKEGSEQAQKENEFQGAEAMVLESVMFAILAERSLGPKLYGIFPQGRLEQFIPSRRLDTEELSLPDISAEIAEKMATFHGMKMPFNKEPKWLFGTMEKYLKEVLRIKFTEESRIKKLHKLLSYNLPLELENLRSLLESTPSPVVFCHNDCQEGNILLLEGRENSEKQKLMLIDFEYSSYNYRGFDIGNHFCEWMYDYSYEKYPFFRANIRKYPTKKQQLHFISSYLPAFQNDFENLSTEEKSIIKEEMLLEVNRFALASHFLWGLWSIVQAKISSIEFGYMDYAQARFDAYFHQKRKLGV
# UniProt O60563, sequence (O60563 whole entry, looked up): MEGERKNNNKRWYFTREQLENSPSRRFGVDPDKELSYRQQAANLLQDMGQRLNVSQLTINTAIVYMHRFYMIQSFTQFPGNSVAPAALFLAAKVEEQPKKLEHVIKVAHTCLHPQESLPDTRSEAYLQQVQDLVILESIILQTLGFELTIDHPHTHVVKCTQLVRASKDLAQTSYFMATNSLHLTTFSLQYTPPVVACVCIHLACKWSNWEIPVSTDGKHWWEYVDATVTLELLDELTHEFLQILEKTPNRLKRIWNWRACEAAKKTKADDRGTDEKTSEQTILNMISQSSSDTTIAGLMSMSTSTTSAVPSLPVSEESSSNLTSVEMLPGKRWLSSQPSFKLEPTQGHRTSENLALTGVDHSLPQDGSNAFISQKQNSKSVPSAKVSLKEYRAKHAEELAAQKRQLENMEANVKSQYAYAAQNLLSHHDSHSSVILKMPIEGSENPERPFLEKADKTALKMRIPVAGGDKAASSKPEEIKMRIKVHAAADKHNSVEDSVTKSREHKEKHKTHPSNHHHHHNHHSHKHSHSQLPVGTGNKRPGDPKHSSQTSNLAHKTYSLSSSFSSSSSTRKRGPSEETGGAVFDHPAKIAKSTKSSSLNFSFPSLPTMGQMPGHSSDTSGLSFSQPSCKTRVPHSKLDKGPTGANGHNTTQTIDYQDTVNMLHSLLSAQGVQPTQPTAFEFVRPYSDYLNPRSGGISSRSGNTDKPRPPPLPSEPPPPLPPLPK
# UniProt P48509, sequence (P48509 whole entry, looked up): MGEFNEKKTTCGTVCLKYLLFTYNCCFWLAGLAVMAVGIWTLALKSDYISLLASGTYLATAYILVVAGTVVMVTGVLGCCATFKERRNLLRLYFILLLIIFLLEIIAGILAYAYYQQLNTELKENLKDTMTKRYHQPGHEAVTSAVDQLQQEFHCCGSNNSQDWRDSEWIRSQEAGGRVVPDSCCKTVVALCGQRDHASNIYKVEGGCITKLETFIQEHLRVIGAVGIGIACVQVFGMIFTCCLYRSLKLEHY
# UniProt Q13137, sequence (Q13137 whole entry, looked up): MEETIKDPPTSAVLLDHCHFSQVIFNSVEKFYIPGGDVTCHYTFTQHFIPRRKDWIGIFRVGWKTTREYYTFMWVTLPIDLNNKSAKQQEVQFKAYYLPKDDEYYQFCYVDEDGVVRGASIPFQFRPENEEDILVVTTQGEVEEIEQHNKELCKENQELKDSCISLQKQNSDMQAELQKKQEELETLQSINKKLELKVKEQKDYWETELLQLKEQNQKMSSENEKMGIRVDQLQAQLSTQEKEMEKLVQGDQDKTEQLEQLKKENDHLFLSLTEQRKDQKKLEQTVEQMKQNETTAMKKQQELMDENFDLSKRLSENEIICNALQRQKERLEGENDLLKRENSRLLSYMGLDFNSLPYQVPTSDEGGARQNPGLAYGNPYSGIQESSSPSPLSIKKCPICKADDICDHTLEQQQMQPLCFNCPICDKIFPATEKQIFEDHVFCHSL
# UniProt P61024, sequence (P61024 whole entry, looked up): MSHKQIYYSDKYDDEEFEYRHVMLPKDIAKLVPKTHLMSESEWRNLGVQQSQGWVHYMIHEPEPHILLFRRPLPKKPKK
# UniProt Q9BWU1, sequence (Q9BWU1 whole entry, looked up): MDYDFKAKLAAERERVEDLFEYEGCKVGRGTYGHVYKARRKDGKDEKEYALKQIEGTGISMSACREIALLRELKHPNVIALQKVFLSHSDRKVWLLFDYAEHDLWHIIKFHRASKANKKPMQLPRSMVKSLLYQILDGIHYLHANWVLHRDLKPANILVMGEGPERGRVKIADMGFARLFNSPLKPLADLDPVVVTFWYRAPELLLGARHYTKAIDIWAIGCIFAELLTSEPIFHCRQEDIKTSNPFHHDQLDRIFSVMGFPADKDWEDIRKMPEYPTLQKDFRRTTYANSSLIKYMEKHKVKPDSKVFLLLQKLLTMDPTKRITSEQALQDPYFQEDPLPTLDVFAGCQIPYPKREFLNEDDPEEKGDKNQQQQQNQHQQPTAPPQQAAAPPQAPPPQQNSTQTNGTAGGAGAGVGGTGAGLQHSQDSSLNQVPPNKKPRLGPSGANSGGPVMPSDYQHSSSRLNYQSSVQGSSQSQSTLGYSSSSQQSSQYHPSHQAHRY
# UniProt P09497, sequence (P09497 whole entry, looked up): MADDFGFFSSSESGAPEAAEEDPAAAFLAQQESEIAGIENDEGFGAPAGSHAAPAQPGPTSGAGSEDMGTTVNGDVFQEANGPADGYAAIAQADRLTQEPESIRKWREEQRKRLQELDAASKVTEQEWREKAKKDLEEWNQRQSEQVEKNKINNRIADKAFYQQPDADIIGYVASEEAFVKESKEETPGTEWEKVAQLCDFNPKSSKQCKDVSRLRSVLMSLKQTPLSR
# UniProt Q8N1A6, sequence (Q8N1A6 whole entry, looked up): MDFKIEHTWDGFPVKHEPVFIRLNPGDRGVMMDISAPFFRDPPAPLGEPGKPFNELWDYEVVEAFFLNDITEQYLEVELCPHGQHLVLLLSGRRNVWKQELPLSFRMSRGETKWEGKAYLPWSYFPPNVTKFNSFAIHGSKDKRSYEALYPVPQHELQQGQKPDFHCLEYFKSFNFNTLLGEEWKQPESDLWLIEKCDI
# UniProt Q9P031, sequence (Q9P031 whole entry, looked up): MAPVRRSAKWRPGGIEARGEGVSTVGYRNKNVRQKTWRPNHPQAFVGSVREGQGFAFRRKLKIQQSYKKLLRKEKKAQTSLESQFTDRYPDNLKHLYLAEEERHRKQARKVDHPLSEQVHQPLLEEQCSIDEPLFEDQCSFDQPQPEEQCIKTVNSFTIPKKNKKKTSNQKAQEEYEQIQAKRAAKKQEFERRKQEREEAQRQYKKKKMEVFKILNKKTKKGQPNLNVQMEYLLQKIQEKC
# UniProt P67870, sequence (P67870 whole entry, looked up): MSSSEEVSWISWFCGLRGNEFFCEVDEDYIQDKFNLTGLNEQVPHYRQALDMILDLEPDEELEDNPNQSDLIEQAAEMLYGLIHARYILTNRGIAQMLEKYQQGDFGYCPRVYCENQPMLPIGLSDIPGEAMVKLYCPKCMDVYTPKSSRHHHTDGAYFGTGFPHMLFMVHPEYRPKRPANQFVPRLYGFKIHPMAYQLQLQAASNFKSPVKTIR
# UniProt Q99439, sequence (Q99439 whole entry, looked up): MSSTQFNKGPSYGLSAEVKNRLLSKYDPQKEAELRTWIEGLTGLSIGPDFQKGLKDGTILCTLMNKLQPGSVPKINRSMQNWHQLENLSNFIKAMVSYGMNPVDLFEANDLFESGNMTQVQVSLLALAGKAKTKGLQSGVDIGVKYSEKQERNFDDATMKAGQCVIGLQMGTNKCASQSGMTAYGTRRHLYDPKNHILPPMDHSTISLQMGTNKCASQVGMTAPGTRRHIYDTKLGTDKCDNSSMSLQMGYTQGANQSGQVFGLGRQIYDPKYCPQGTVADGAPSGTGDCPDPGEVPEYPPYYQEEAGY
# UniProt P15954, sequence (P15954 whole entry, looked up): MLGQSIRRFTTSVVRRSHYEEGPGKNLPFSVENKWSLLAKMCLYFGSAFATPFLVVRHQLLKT
row,Target,log2 fold change
1,CNN2 (UniProt Q99439),-0.062
2,CHD4 isoform 2 (UniProt Q14839),-0.023
3,CSNK1A1 (UniProt P48729),0.243
4,C4orf33 (UniProt Q8N1A6),0.019
5,CRYM-AS1 (UniProt A6NIL9),-0.076
6,CDK16 isoform 2 (UniProt Q00536),0.845 (active)
7,CIT isoform 4 (UniProt O14578),0.049
8,CLPTM1L (UniProt Q96KA5),-0.072
9,CNOT2 (UniProt Q9NZN8),0.007
10,CD151 (UniProt P48509),-0.063
11,CSNK2B (UniProt P67870),-0.011
12,COX15 (UniProt Q7KZN9),0.028
13,CCNB1 (UniProt P14635),-0.076
14,CBX1 (UniProt P83916),0.006
15,CNOT4 isoform 6 (UniProt O95628),-0.043
16,C9orf64 (UniProt Q5T6V5),0.012
17,CLTB (UniProt P09497),-0.043
18,CCDC59 (UniProt Q9P031),0.21

row,Target,log2 fold change
1,CALCOCO2 isoform 4 (UniProt Q13137),0.071
2,CPT1A (UniProt P50416),-0.014
3,COMMD2 (UniProt Q86X83),0.011
4,CBR1 (UniProt P16152),-0.039
5,CLCN3 isoform 2 (UniProt P51790),-0.002
6,CASP3 (UniProt P42574),0.018
7,CHCHD1 (UniProt Q96BP2),-0.015
8,CHKA (UniProt P35790),-0.011
9,CCNT1 (UniProt O60563),0.047
10,CDK19 (UniProt Q9BWU1),0.16
11,CAD (UniProt P27708),0.108
12,CHCHD2 (UniProt Q9Y6H1),-0.13
13,CDC25B isoform 4 (UniProt P30305),0.014
14,CHCHD4 isoform 2 (UniProt Q8N4Q1),0.123
15,COX7C (UniProt P15954),-0.089
16,CLPX (UniProt O76031),0.058
17,CKS1B (UniProt P61024),-0.084
18,C19orf53 (UniProt Q9UNZ5),0.214

# Compound: c1cc(OCCN2CCCCC2)cc(-c2n[nH]c3ccc(-c4nnc[nH]4)cc23)c1
# Experiment: as above
# Outline: as §1
row,Target,log2 fold change
1,CNN2 (UniProt Q99439),-0.026
2,CHD4 isoform 2 (UniProt Q14839),-0.069
3,CSNK1A1 (UniProt P48729),-0.084
4,C4orf33 (UniProt Q8N1A6),-0.063
5,CRYM-AS1 (UniProt A6NIL9),-0.135
6,CDK16 isoform 2 (UniProt Q00536),-0.006
7,CIT isoform 4 (UniProt O14578),0.293
8,CLPTM1L (UniProt Q96KA5),0.002
9,CNOT2 (UniProt Q9NZN8),-0.058
10,CD151 (UniProt P48509),-0.009
11,CSNK2B (UniProt P67870),-0.02
12,COX15 (UniProt Q7KZN9),-0.064
13,CCNB1 (UniProt P14635),-0.032
14,CBX1 (UniProt P83916),-0.034
15,CNOT4 isoform 6 (UniProt O95628),-0.037
16,C9orf64 (UniProt Q5T6V5),-0.106
17,CLTB (UniProt P09497),0.07
18,CCDC59 (UniProt Q9P031),0.07

row,Target,log2 fold change
1,CALCOCO2 isoform 4 (UniProt Q13137),-0.034
2,CPT1A (UniProt P50416),0.071
3,COMMD2 (UniProt Q86X83),-0.08
4,CBR1 (UniProt P16152),0.235 (active)
5,CLCN3 isoform 2 (UniProt P51790),0.283
6,CASP3 (UniProt P42574),-0.051
7,CHCHD1 (UniProt Q96BP2),-0.169
8,CHKA (UniProt P35790),-0.012
9,CCNT1 (UniProt O60563),-0.094
10,CDK19 (UniProt Q9BWU1),-0.089
11,CAD (UniProt P27708),-0.141
12,CHCHD2 (UniProt Q9Y6H1),-0.008
13,CDC25B isoform 4 (UniProt P30305),-0.123
14,CHCHD4 isoform 2 (UniProt Q8N4Q1),0.027
15,COX7C (UniProt P15954),-0.059
16,CLPX (UniProt O76031),-0.05
17,CKS1B (UniProt P61024),-0.067
18,C19orf53 (UniProt Q9UNZ5),-0.155
